# From PubChem BioAssay
# In the library only some 21% were active in any assay of this set; here they are far more common.
# Pf growth 96h = inhibits malaria parasite growth, 96 h; P. falciparum luciferase reporter growth, 96 h; Potency, µM (doses to about 28.7 µM), without a hit: top-dose activity change, negative = inhibition, actives largely listed as inhibitors; hit rate 6.9% among 320,000; further: potency means the concentration at half of the fitted maximal effect; on the % scale 0 is the no-effect control and ±100 the full control effect
#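 Cell-based qHTS: luciferase-tagged P. falciparum in erythrocytes (2% hematocrit, 0.05% parasitemia final) incubated with compounds for 96 hours, 37 C, 5% CO2; luciferase detection reagent then added and luminescence measured.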
# NS1 inh = blocks influenza NS1 protein function; Potency, µM (top dose mostly 46.1 µM), for the others: at the highest dose activity, positive = more growth; hit rate 0.4% among 270,000; calls by dose curve; further: potency means the concentration at half of the fitted maximal effect; actives are rising curves; nearly all actives have a fitted effect of over 50% in size
#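 Recovery from NS1-induced slow growth read by OD600 in budding yeast switched to galactose assay medium (pH 6.0, -URA) at 1:100 dilution. Compound 23 nl per well; the matching strain lacking NS1 serves as control.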
# Shiga toxin inh = Shiga toxin inhibition. Vero cells, Shiga toxin protein synthesis inhibition reporter. inhibition, % at 38.7 µM. hit rate 9.2% among 290,000; in the data active means inhibition mostly above about 28%, no sharp cut-off; inactive means mostly below about 43%; further: 0% is about no effect
# CHX counter = affects cycloheximide protein synthesis inhibition readout, counter-screen; hit rate 12% among 300,000; AID 2314; max response, %; cell reporter, cycloheximide protein synthesis inhibition counterscreen; in the data active means max response mostly above about 13%, no sharp cut-off; inactive means mostly below about 14%; further: read at 38.3 µM for the half of the compounds with a filed dose; 0% is about no effect
# Pf growth 48h = P. falciparum growth inhibition at 48 hours (one generation); AID 504832; Potency, µM (titrated, usually from 28.7 µM), for the others: at the top dose activity change, negative = inhibition, most hits filed as inhibitors; P. falciparum luciferase growth in erythrocytes, 48 h; hit rate 5.9% among 310,000; further: potency means the concentration at half of the fitted maximal effect; on the % scale 0 is the no-effect control and ±100 the full control effect
#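 Growth was read as firefly luciferase luminescence after a 48 h, 37 C, 5% CO2 exposure of compounds to reporter-bearing P. falciparum cultures (0.1% parasitemia, 2% hematocrit final) in Albumax-supplemented RPMI 1640.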
# An asterisk follows results filed as active; ? = inconclusive; . = no result shown; [ ] = dose if it differs, or a comment. Unless noted, the call rests on the fitted dose curve; in most records, active means well fitted inhibition curve with a large enough effect; inconclusive means small, poorly fitted or top-dose-only effect, or another doubt; inactive means no such curve, though single readings can be large or run the other way.
SMILES,Pf growth 96h,NS1 inh,Shiga toxin inh,CHX counter,Pf growth 48h
CCOC(=O)C1CCCN(c2c(NCCc3ccc(Cl)cc3)c(=O)c2=O)C1 (configuration not stated),?,-1%,-8,2,?
Cc1ccc(C(=O)NS(=O)(=O)c2ccc(N=NN(C)C)cc2)cc1,?,5%,-2,5,9%
CCS(=O)(=O)N1CCC(C(=O)NCCN2CCN(Cc3ccccc3)CC2)CC1,7%,-11%,-3,2,3%
COc1ccc2occ(NC(C)=O)c2c1,63%,-13%,-10,2,4%
O=C1CN2CCN(CC2)CC(=O)Nc2ccc(cc2)S(=O)(=O)c2ccc(cc2)NC(=O)CN2CCN(CC2)CC(=O)Nc2ccc(cc2)S(=O)(=O)c2ccc(cc2)N1,.,25%,.,.,.
Cc1cn([C@@H](CCCCNC(=O)OC(C)(C)C)C(=O)NCCCCCCCCCCC(=O)N2CCN(C(=O)OC(C)(C)C)CC2)nn1,5.2µM*,.,.,.,2.6µM*
O=C(c1ccccc1)c1ccc(Oc2ncccn2)cc1,-35%,-35%,197,58*,94%
CCOc1ccc(OCCC(=O)Nc2cccc(S(=O)(=O)N3CCCC3)c2)cc1,15µM*,.,.,.,?
Oc1cccc(/C=C/c2ccc3cccc(O)c3n2)c1,-25%,-74%,128*,37*,-31%[0.00184 µM]
Cc1ccccc1Cn1c(=O)n(Cc2ccco2)c(=O)c2ccccc21,-27%,-8%,12,-2,-29%
Cc1csc(NC(=O)c2ccc(S(=O)(=O)N3CCN(C)CC3)cc2)n1,?,6%,58*,32*,22%
Cc1ccc(C)c(OCC(=O)O/N=C(\N)c2ccccn2)c1,131%,-15%,88*,28*,148%
Cc1cc(C)c2nc(C(F)(F)F)nc(NCCCN3CCOCC3)c2c1,?,-4%,-22,14,.
COc1cc(SSc2cc(OC)cc([N+](=O)[O-])c2N)c(N)c([N+](=O)[O-])c1,9.3µM*,14%,18,8,?
O=C(OCCN1CCOCC1)c1ccc(O)cc1,121%,20%,.,-1,15%
CCSc1ccccc1C(=O)NCc1ccco1,-11%,1%,-11,-7,.
Cc1cccc(Oc2ccc(S(=O)(=O)N3CCCCC3)cc2NC(=O)C2=COCCO2)c1,?,.,.,.,13µM*
Cc1cc(Cl)c(S(=O)(=O)N2CCN(c3ccc(F)cc3)CC2)cc1OCC(N)=O,8%,-4%,-15,-4,?
COc1ccc(-c2cc(C(=O)N3CCC4(CC3)OCCO4)c3ccccc3n2)cc1,23%,-34%,39,25*,19%
Cc1nc(NC(=O)CSc2nnnn2C)sc1C,62%,1%,71*,40*,344%
COc1ccc(-c2nc3ccc(N4CCN(C)CC4)cc3c(=O)[nH]2)cc1,52%,-2%,58,20,?
O=C(Nc1ccccc1)Nc1ccccc1-n1ccnc1,-3%,4%,17,8,-1%
CCOC(=O)C(=NC(C)(C)C)NNc1cc(Cl)ccc1Cl,9.3µM*,-43%,-5,-1,?
Cc1ccc(C(=O)NNC(=O)Cn2nnc3ccccc32)cc1,92%,0%,41*,17*,15%
CC(=O)Cc1nsc(NC(=O)c2ccc(COc3ccccc3C)o2)n1,-28%,0%,-6,-4,16%
SMILES,Pf growth 96h,NS1 inh,Shiga toxin inh,CHX counter,Pf growth 48h
CCc1ccc(N(C(=O)CNC(=O)c2ccco2)C(C(=O)NC2CCCC2)c2cccnc2)cc1 (configuration not stated),-16%,-11%,7,-3,-6%
COc1ccc(CN2CCNC(=O)C2CC(=O)NC2Cc3ccccc3C2)c(OC)c1 (configuration not stated),2%,2%,-8,-5,16%
COc1ccc(CCNC(=O)CCC(=O)Nc2ccccc2[N+](=O)[O-])cc1OC,-16%,?,-6,-1,-1%
CCCCC1CC1C(=O)Nc1ccc(OC)c(OC)c1 (configuration not stated),15%,0%,14,10,14%
O=C(N/N=C/c1ccco1)c1ccccc1OCc1ccccc1Cl,-11%,-33%,-30,19*,9%
COc1cccc(CNC(=O)CSCC(=O)Nc2ccc(C)cc2)c1,-8%,.,.,.,?
Cc1cccc(NC(=O)c2cnc3n(c2=O)CCS3)c1,1%,-3%,17*,21*,131%
CCc1sc(N(C(=O)Cc2ccccc2)c2ccc(F)cc2)nc1-c1ccccc1,27%,10%,-11,-1,.
COc1ccc(NC(=O)C(c2ccc(OC)cc2)N(C)C(=O)CC2NC(=O)NC2=O)cc1 (configuration not stated),12µM*,-2%,-12,1,16%
Cc1cc(OC(C)C(=O)NCc2cccnc2)c2c(C)cc(=O)oc2c1 (configuration not stated),?,-7%,-5,-6,?
Cc1nn(-c2ccccc2)c(N)c1N=Nc1cccc(S(=O)(=O)N2CCOCC2)c1,-29%,28%,-3,2,?
Cc1cc(C)c2nc(NC(=O)c3cc(C)on3)sc2c1,43%,-14%,21,22*,.
COc1ccc(-c2nc3ccccc3s2)cc1NC(=O)COc1cccc(C)c1,.,.,71*,54*,.
CN1C2CCC1CC(NS(=O)(=O)c1ccc(C#N)cc1)C2 (configuration not stated),31%,1%,-5,-1,66%
CCOc1ccc(NS(=O)(=O)c2cc(OCC(N)=O)c(C)cc2Cl)cc1,3.7µM*,14%,1,0,1.5µM*
Cc1cccc(NC(=O)CCS(=O)(=O)c2ccccc2)n1,39%,6%,54*,24,29%
O=C(NCCCN1CCCC1=O)c1ccc(Cl)c(S(=O)(=O)N2CCCCC2)c1,5.2µM*,.,.,.,8.3µM*
O=C(CSc1nncc2ccccc12)N1CCCCC1,-34%,.,40,45*,7%
CCOC(=O)[C@H](CCc1ccccc1)N[C@@H](C)C(=O)N1[C@H](C(=O)O)C[C@H]2CCCC[C@@H]21,1%,.,.,.,3%
Cc1ccc2c(c1)N=C(c1ccc(F)cc1)CO2,30%,-30%,111*,41*,44%
CCN1CC2=C(OC(N)=C(C#N)C2c2cccs2)/C(=C\c2cccs2)C1 (configuration not stated),9.3µM*,2%,-7,-2,.
